From PubChem BioAssay (NCI)
Where “and” joins values, the source holds several entries; their conditions need not be identical. Equal values may be shown once. Compounds without any hit were thinned out: in the full panel of roughly 79,000, 15% have a hit. Unmarked numbers belong to inactive results. Calls of active or inactive are those of the source. Cut-off read from the data, not from the text of the source: active = growth inhibition above about 70%; inactive = the rest.

Assays:
[1] = NCI Yeast Anticancer Drug Screen. Data for the rad50 strain (AID 155);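 note: 0% = growth of vehicle-only cultures of the same strain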; details: S. cerevisiae rad50 strain growth inhibition, hits give high values; at 50.0 µM unless noted
Summary of the method: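 Yeast carrying a defined DNA repair defect were exposed to test compounds, and growth was compared with vehicle-treated controls to give percent inhibition.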

[2] = NCI Yeast Anticancer Drug Screen. Data for the mec2-1 strain (AID 157); details: S. cerevisiae mec2-1 strain, hits give high values; at 50.0 µM unless noted
Summary of the method: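 Mutant yeast (mec2-1) grown with compound; growth inhibition relative to vehicle control reported.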

[3] = NCI Yeast Anticancer Drug Screen. Data for the sgs1 mgt1 strain (AID 161);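 note: 0% = growth of cultures given vehicle only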; details: S. cerevisiae sgs1 mgt1 strain, hits give high values; at 50.0 µM unless noted
Summary of the method: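 Growth of a repair-deficient yeast mutant was monitored after compound treatment and expressed as inhibition relative to vehicle-treated cultures.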

[4] = NCI Yeast Anticancer Drug Screen. Data for the cln2 rad14 strain (AID 165);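 note: 0% = growth equal to vehicle treated cultures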; details: S. cerevisiae cln2 rad14 strain, hits give high values; at 50.0 µM unless noted
Summary of the method: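 Readout is yeast growth inhibition versus vehicle-treated controls, using a strain with cln2 and rad14 alterations exposed to compound.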

[5] = NCI Yeast Anticancer Drug Screen. Data for the bub3 strain (AID 167); details: S. cerevisiae bub3 mutant strain, hits give high values; at 50.0 µM unless noted
Summary of the method: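 Compounds were applied to a genetically altered yeast strain carrying a cell-cycle control defect. Growth inhibition was scored against vehicle-treated controls.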

[6] = NCI Yeast Anticancer Drug Screen. Data for the mlh1 rad18 strain (AID 175); details: S. cerevisiae mlh1 rad18 strain growth inhibition, hits give high values; at 50.0 µM unless noted
Summary of the method: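 Genetically defined yeast (DNA repair-deficient) exposed to compounds; growth inhibition determined relative to vehicle.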

| SMILES | growth inhibition [1] | growth inhibition [2] | growth inhibition [3] | growth inhibition [4] | growth inhibition [5] | growth inhibition [6] |
| --- | --- | --- | --- | --- | --- | --- |
| O=C(O)/C=C\C(=O)Nc1ccc2c(c1)Cc1cc(O)ccc1-2 | 7.95% | 30.8% | 17.8% | 25.7% | 21.9% | -0.3% |
| N#Cc1cc2c(N)ncnc2nc1N1CCCC1 | -43.7% | -61.8% | -13.3% | -2.25% | 5.35% | -26.2% |
| CC(=O)NS(=O)(=O)c1ccc(NC(=O)/C=C/C(=O)O)cc1 | 1.1% and -16.6% | -15.7% and -18.1% | -0.45% | -3.05% | -11.7% | 19.9% and -18% |
| Cc1ccc2nc(NC(=O)C(=O)C(C#N)c3nc4ccccc4s3)sc2c1 (centres undefined) | 11.2% | 1.75% | 19.7% | 25.6% | 18.5% | 19.2% |
| CCCC(=O)N(CCC(C)C)c1ccccc1 | -12.6% | 6.3% | 2.45% | 9.9% | -9.25% | -7.8% |
| CCCCOC(=O)C(C)OC(=O)C(C)Oc1cc(Cl)c(Cl)cc1Cl (centres undefined) | -1.65% | -3.95% | 0.3% | 16.9% | 3.9% | -0.8% |
| CCOC(=O)C(NC(=O)CC)(Nc1ccc(S(=O)(=O)Nc2nc(C)cc(C)n2)cc1)C(F)(F)F (centres undefined) | -5.6% | -3.4% | 8.55% | 21.6% | 2.5% | 7.65% |
| Cc1ccc(NC(=O)CC/C(CC(=O)c2ccc(F)cc2)=N\NC(=O)C(=O)NN)cc1C | -11.3% | -5.2% | -9.55% | -3.3% | -1.7% | -1.25% |
| c1ccc(C2Cc3ccccc3C2c2ccccc2)cc1 (centres undefined) | 9.85% | 11% | 22.8% | -17.8% | -7.6% | -13.3% |
| O=CN1CCCCC1 | -43.1% and -15.2% | -26% and -2.6% | -3.05% and -5.15% | 3.15% and -27.7% | -18.9% and 0.45% | -8.8% and 0.65% |
| CC(=O)Oc1ccc2c(c1)CCC2 | 9.85% | 12.8% | 1.4% | 8.25% | 15.1% | 0.1% |
| O=[N+]([O-])c1ccc2c(c1)S(=O)c1ccccc1-2 (centres undefined) | -18.1% | -3.65% | -12.4% | 1% | -37.8% | -4.8% |
| COc1ccccc1/C=C1\SC(=S)NC1=O | -44.6% | -36.9% | -38.2% | -14.6% | -17.8% | -40.1% |
| CCCn1/c(=N\N=O)sc2ccccc21 | -0.45% | 2.9% | -5.5% | -29.6% | -23.1% | 7% |
| O/C(=C/c1ncnc2ccccc12)c1cccc(Cl)c1 | 12.5% | 4.4% | 22.8% | -11.4% | 14.7% | 15% |
| CC(CCO)CCCO (centres undefined) | -22.1% | -11.8% | 7.35% | -13.8% | -26.2% | -26.8% |
| c1ccc(CC2=NCCO2)cc1 | -5.55% | 2.25% | -3.3% | -33% | 3.85% | -25.9% |
| FC(F)(F)c1ccc2nc(NCc3ccccc3)c(-c3ccccc3)nc2c1 | 3.85% | 15.6% | 24.6% | -6.25% | 26.9% | 35.8% |
| CN(C)CCCNC(=O)N/N=C/c1ccccc1 | 13.9% | -13.8% | -13.8% | -6.3% | -39.7% | -21.1% |
| COC(=O)Cc1cc(C)n(C)c(=O)c1CN1C(=O)c2ccccc2C1=O | 10.6% | -10.9% | 5.4% | 12.4% | -11.2% | 20.8% |

| SMILES | growth inhibition [1] | growth inhibition [2] | growth inhibition [3] | growth inhibition [4] | growth inhibition [5] | growth inhibition [6] |
| --- | --- | --- | --- | --- | --- | --- |
| COC(=O)CCC(NC(=S)N/N=C(\C)c1ccco1)C(=O)OC (centres undefined) | -18.1% | -20.8% | 0.25% | 26.6% | -5.2% | -16.3% |
| Cc1ccccc1C(=O)c1ccccc1C | -16.3% | -9.95% | -7.2% | -34% | -1.55% | -9.9% |
| CCOC(=O)NC(=O)c1cn(CCSCCOC(=O)NCCCCCCNC(=O)OCCSCCn2cc(C(=O)NC(=O)OCC)c(=O)n(C)c2=O)c(=O)n(C)c1=O | -26% | -10.6% | -29.7% | 7.9% | -0.35% | -18.4% |
| CCCCCCCCCCCCCCCCCc1c(Cl)c(Cl)c(Cl)c(Cl)c1Cl | 47% | -4% | 26.4% | -45.1% | -2.75% | -6.6% |
| COc1ccc2c(c1)Cc1cc(NC(C)=O)ccc1-2 | -4.55% | -11.2% | 21.5% | -47.9% | 4.1% | 13.1% |
| CC(=O)c1ccc(O)c(/C=C2\CCOC2=O)c1 | 8.2% | 8.4% | -9% | -3.45% | 9.55% | 7.7% |
| CN[C@@H]1[C@H](O)[C@H](NC)[C@H]2O[C@@]3(O)C(=O)C[C@@H](C)O[C@H]3O[C@@H]2[C@H]1O | 7.35% | -23.1% | -21.9% | 7.45% | -12.6% | -9.1% |
| CC(=O)N(C)c1ccc(NC(=O)C2CCCCC2C(=O)O)cc1 (centres undefined) | 6.95% | 8.6% | 6.2% | 3.65% | 22.2% | -14.2% |
| CCCCN(CCCC)CC(C(=O)Nc1ccc([N+](=O)[O-])cc1[N+](=O)[O-])/C(C)=N\NC(=S)NN (centres undefined) | 3.55% | -6.8% | 44.7% | 24.8% | 16.2% | 24.4% |
| Cc1cccc2ccc(-c3cc4ccccc4s3)nc12 | -5.95% | -15.1% | -3.1% | -87.6% | -10.2% | -21.1% |
| O=C(O)CC(O)(c1ccccc1)c1ccccc1 | 0.05% | -1.7% | -5.05% | -7.9% | 1.4% | 0% |
| SCCNCc1ccccc1 | 20.9% | -13.1% | 6.9% | 9.85% | 6.9% | 10.2% |
| Cc1c2n(c(=O)[nH]c1=O)C1OC(CO)C(O2)C1N=[N+]=[N-] (centres undefined) | -11.1% | -17.6% | -27.2% | -7.55% | -9.65% | -34.6% |
| Cc1ccc(/C=N/NC(N)=S)nn1 | 3.45% | 2.25% | -8.15% | -67.4% | 2.45% | 5.4% |
| COc1cccc(C2c3cc4c(cc3OC(NNS(=O)(=O)c3ccc(C)cc3)C2C)OCO4)c1OC (centres undefined) | 3.75% | 4.55% | 10.3% | 8.05% | 36.9% | 18.2% |
| FC(F)(F)c1ccc(C2=CCCCC2)cc1 | 24.1% | 6.45% | 4.45% | 24.5% | -18.6% | 13.2% |
| CCCCCCCCCCCCCCCC[N+](C)(C)CC#N | 99.4% (active) | 99.3% (active) | 99.2% (active) | 99% (active) | 99.2% (active) | 99.5% (active) |
| OC(COc1cccc(C(F)(F)F)c1)CN1CCN(c2ccc(F)cc2)CC1 (centres undefined) | 86.8% (active) | 88% (active) | 96.3% (active) | 88.5% (active) | 86.4% (active) | 92.2% (active) |
| O=C(O)C(Nc1ccc(Cl)cc1)c1ccccc1 (centres undefined) | 1.7% | 3.25% | 18.9% | 6.5% | 8.1% | -22.6% |
